In the library only some 1.6% were active in any assay of this set; here they are far more common.
KCNQ2 block = KCNQ2 (rat) channel inhibition | O88943 | CHO-K1 KCNQ2, FluxOR thallium flux, 20 min; active compounds read low | B-score at 10 µM | 310,000 tested, 1.1% active | AID 2156;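 active means fluorescence ratio B-score at most minus 3 library SDs, with starting brightness B-score within 2 library SDs, cut at about -5.5 in these data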
Target sequence (O88943 whole entry, looked up): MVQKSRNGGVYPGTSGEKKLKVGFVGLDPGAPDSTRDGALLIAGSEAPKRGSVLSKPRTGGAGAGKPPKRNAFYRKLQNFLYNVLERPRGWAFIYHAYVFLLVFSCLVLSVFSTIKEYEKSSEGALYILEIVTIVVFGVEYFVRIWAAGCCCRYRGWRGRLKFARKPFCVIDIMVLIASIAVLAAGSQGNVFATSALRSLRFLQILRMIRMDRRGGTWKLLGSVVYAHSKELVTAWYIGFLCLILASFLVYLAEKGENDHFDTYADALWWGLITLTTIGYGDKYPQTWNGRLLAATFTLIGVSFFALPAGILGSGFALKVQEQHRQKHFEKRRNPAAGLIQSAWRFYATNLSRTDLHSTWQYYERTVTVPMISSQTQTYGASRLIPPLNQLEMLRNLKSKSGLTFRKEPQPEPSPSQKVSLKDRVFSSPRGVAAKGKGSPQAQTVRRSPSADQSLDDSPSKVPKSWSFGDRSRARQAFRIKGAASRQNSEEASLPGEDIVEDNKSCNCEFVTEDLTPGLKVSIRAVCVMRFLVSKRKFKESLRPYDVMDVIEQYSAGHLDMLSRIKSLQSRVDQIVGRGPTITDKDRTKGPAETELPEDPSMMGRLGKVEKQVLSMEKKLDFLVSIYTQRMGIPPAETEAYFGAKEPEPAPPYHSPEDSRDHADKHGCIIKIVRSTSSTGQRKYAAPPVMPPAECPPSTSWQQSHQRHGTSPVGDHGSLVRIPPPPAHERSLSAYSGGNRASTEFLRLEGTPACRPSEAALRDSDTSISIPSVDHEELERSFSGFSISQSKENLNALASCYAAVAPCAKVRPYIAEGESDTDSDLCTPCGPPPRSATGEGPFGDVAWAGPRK
KCNQ2 pot = potentiators of rat KCNQ2 potassium channel; O88943; CHO-K1 KCNQ2, FluxOR thallium flux fluorescence; active compounds read high; B-score at 10 µM; 310,000 tested, 0.54% active; AID 2239;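 active means fluorescence ratio B-score at least 3 SD of library B-scores, with initial fluorescence B-score within 3 of them, cut at about 5.3 in these data; same plate scores as AID 2156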;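 further: B-score of peak minus minimum over baseline fluorescence ratio after K+ and Tl+ stimulus; positive B-score means potentiation of KCNQ2 with more thallium influx and brighter signal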
KCNQ2 block conf = confirmation of rat KCNQ2 potassium channel inhibitors. shares compounds with KCNQ2 block. 1,000 tested, 57% active. activity change, negative = inhibition, % at 10 µM. KCNQ2-expressing cells, thallium flux, inhibition; active compounds read low;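 further: 0% = vehicle wells and values are ratio percent relative to vehicle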
KCNQ1 spec = selectivity of KCNQ2 inhibitors against human KCNQ1; 1,000 tested, 15% active; shares compounds with KCNQ2 block; KCNQ1-expressing cells, FluxOR thallium flux fluorescence; active compounds read low; activity change, negative = inhibition, % at 10 µM; AID 493026;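 active means activity change at least 3 SD of negative controls below their mean in both duplicate wells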;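 further: CHO cells stably transfected with KCNQ1 and depolarized by potassium stimulus; peak minus minimum fluorescence over baseline after thallium addition; 0% = vehicle negative control and -100% = blank without thallium stimulus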
CHO Tl ctr = KCNQ2 inhibitor counter-screen hit in parental CHO cells | 1,000 tested, 14% active | thallium flux counter-screen; active compounds read low | shares compounds with KCNQ2 block | AID 493029 | activity change, % at 10 µM;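 further: 0% = vehicle negative controls with stimulus buffer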
KCNQ2 patch conf = rat KCNQ2 inhibition confirmed by electrophysiology | shares compounds with KCNQ2 block | KCNQ2-expressing cells, automated patch clamp current | calls only at 10 µM | 550 tested, 49% active | AID 588531
Active calls of the source: *; i = inactive; . = not tested or not shown; + = active, no number. Unless noted, how the calls were made is not given here.

SMILES	KCNQ2 block	KCNQ2 pot	KCNQ2 block conf	KCNQ1 spec	CHO Tl ctr	others
CCC(C)N(C(=O)CSc1ccc(NC(C)=O)cc1)C1CCS(=O)(=O)C1 (stereo unspecified)	i	0.55	.	.	.
Cc1ccccc1Nc1nc(N)nc(CCl)n1	i	.	.	.	.
C=CC1=C2C=C(C3CC3)N(CCCN(CC)CC)C=C2C(=O)C(C)(OC(=O)c2ccco2)C1=O (stereo unspecified)	i	0.79	.	.	.
COc1cccc(CN2CC(C(=O)N(C)CCCC3CCCC3)CCC2=O)c1 (stereo unspecified)	i	.	.	.	.
CCN(CC)C(=O)c1cc2c(=O)c3cc(F)ccc3oc2nc1C	-9.56*	-9.56	-23.0%*	i	i	KCNQ2 patch conf=+
CN1CCN(CC(=O)N2CCn3c4c(c5cc(C6CCCCC6)ccc53)CCCC42)CC1 (stereo unspecified)	-12.6*	-12.6	-30.5%*	i	i	KCNQ2 patch conf=i
CCN(CC)S(=O)(=O)c1ccc(Cl)c(C(=O)Nc2ccc(Cl)cc2[N+](=O)[O-])c1	i	0.04	.	.	.
Cc1nnc(SCC(=O)Nc2cc(C(F)(F)F)ccc2N2CCOCC2)o1	i	0.41	.	.	.
N#Cc1nc(COc2ccc(F)cc2)oc1N1CCN(Cc2ccccc2)CC1	-6.95*	-6.95	-16.5%*	i	i	KCNQ2 patch conf=+
COc1cccc(CNC(=O)CCCSc2ccccc2)c1	i	3.2	.	.	.
O=C(Nc1ccccc1N1CCCCC1)c1cc(S(=O)(=O)N2CCOCC2)ccc1Cl	-9*	-9	-28.5%*	i	i	KCNQ2 patch conf=+
COc1ccccc1NC(=O)C1CCCN(c2cnccn2)C1 (stereo unspecified)	i	.	.	.	.
COc1cc(/C=N/N=C(N)N)ccc1OCc1ccc(Cl)cc1	-9.37*	-9.37	i	i	i
O=C(C[n+]1cccc2ccccc21)c1ccc(Br)cc1	i	0.78	.	.	.
COC(=O)c1cc(NS(=O)(=O)c2ccc(C)c3ccccc23)ccc1N1CCOCC1	i	0.53	.	.	.
Cc1cc(C)n(-c2nc(SCC(=O)O)c3c4c(sc3n2)COC(C)(C)C4)n1	i	.	.	.	.
Cc1ccc(S(=O)(=O)N(CC(=O)NCCC2=CCCCC2)Cc2ccccc2F)cc1	-7*	-7	i	i	i
Cc1nc(N2CCN(Cc3ccccc3)CC2)nc2c1C(=O)CC(c1ccco1)C2 (stereo unspecified)	-9.63*	-9.63	i	i	i
CCOC(=O)c1c(NC(=O)CS(=O)(=O)c2cn(CC)c3ccccc23)sc2c1CCCCC2	-7*	-7	-25.0%*	i	i	KCNQ2 patch conf=+
CC(C)CN(CC(C)C)CC(O)COc1ccc([N+](=O)[O-])cc1 (stereo unspecified)	i	.	.	.	.
CN(c1ccccc1)S(=O)(=O)c1cccc(NC(=O)c2ccc3ncsc3c2)c1	-7.42*	-7.42	i	i	i
N#C/C(=C\c1cccc(O)c1)C(=O)N1CCCCC1	i	.	.	.	.
CN(C)CCNC(=O)/C(=C/c1ccc(-c2ccc(Cl)cc2Cl)o1)NC(=O)c1ccccc1	-9.54*	-9.54	-39.0%*	-35.0%*	-33.0%*
CCC1=CC(c2ccccc2)n2ncnc2N1 (stereo unspecified)	i	.	.	.	.
Cc1ccc(CNC(=O)C2CCC(=O)N2CCc2ccccc2)cc1 (stereo unspecified)	i	.	.	.	.
SMILES	KCNQ2 block	KCNQ2 pot	KCNQ2 block conf	KCNQ1 spec	CHO Tl ctr	others
O=C(CCN1CCN(c2ccccc2F)CC1)Nc1cccc(F)c1	i	0.09	.	.	.
Cc1ccc(CN=c2c([N+](=O)[O-])nn(-c3cccc(Cl)c3)n2O)cc1	i	.	.	.	.
CCCCn1c(=N)n(CC(=O)c2ccco2)c2ccccc21	i	2.24	.	.	.
CCCCn1c(N)c(N(CCOC)C(=O)COC(=O)C(C)(C)Oc2ccc(Cl)cc2)c(=O)[nH]c1=O	i	.	.	.	.
Cc1cccc(OCc2nnc(SCC(=O)Nc3ccc(N4CCOCC4)cc3)o2)c1	i	.	.	.	.
C#CCOc1ccc(/C=C2/C(=O)NN(c3ccc(F)cc3)C2=O)cc1OC	i	2.76	.	.	.
C=C(C)CN1CCN(S(=O)(=O)c2ccc(C)c(N(C)S(=O)(=O)c3ccc(C)cc3)c2C)CC1	-8.51*	-8.51	-32.5%*	-32.5%*	-25.0%*	KCNQ2 patch conf=i
CCCN(C(=S)Nc1ccccc1)C1CCS(=O)(=O)C1 (stereo unspecified)	i	.	.	.	.
CCc1ccc(/C=C/C(=O)C2C(=O)c3ccccc3C2=O)cc1	i	3.54	.	.	.
CCNC(=O)/C(=C\c1ccc2c(c1)OCO2)NC(=O)c1ccc(Br)cc1	i	.	.	.	.
CN(C)Cc1c(C(=O)N/N=C/CCc2ccccc2)nnn1-c1nonc1N	i	.	.	.	.
CCc1cc2c(nc1CC)CCN(CC/C(C)=N/O[C@@H](C)c1cc(-c3c(C)cc(C)cc3C)no1)C2	-10.2*	-10.2	i	i	i
O=C1N(CCCl)c2ccc(Br)cc2C12OCCO2	i	0.71	.	.	.
CCOC(=O)COc1c(OC)cc(Cl)cc1C1Nc2ccccc2C(=O)N1c1cccc(C)c1 (stereo unspecified)	-10*	-10	i	i	i
O=[N+]([O-])c1ccc(N2CCOCC2)cc1O	i	1.09	.	.	.
COc1ccc(Nc2nc(C(=O)NCc3ccco3)cs2)cc1	i	.	.	.	.
CSCCC(NC(=O)COc1ccccc1)C(=O)N1CCCC(C(F)(F)F)C1 (stereo unspecified)	-6.98*	-6.98	i	i	i
CCOC(=O)c1c(C)n(-c2ccc(C)cc2)c2ccc(OCC(O)CNCCCO)cc12 (stereo unspecified)	-10.9*	-10.9	i	i	i
CCOc1c(Cl)cc(C(=O)Nc2cccc(C(=O)O)c2)cc1Cl	i	0.97	.	.	.
CCOc1ccccc1N1CCN(C(=O)c2cn(CC3CCCCC3)nn2)CC1	i	.	.	.	.
CCN(CC)S(=O)(=O)c1ccc(NC=C(C#N)C#N)cc1	i	.	.	.	.
Cc1ccc(SCC(=O)N2c3ccccc3Sc3ccccc32)cc1	-6.61*	-6.61	i	i	i
COc1ccc(Nc2ccc(N3C(=O)CCCC3=O)cc2[N+](=O)[O-])c(OC)c1	i	1.5	.	.	.
COC(=O)[C@@H]1C[C@@]2(O)[C@H](O)[C@H](O)[C@H](O)C[C@H]2N1Cc1ccc(-c2ccccc2)cc1	i	.	.	.	.
Cc1cc(=O)oc2cc(OCC(=O)N3CCC(C(N)=O)CC3)ccc12	i	.	.	.	.
Cc1ccc(-n2ncc3c(SCc4cccnc4)ncnc32)c(C)c1	i	0.08	.	.	.
CCC(Oc1ccccc1)C(=O)Nc1cc(C(F)(F)F)ccc1N1CCOCC1 (stereo unspecified)	-7.04*	-7.04	i	i	i
Cc1ccc(C)c(N2CCN(C(=O)C(Cc3ccccc3)n3cccc3)CC2)c1 (stereo unspecified)	-7.03*	-7.03	-24.0%*	i	i	KCNQ2 patch conf=i
COc1ccccc1-c1cc(C(F)(F)F)n2ncc(C(=O)N3CCc4ccccc4C3)c2n1	-7.58*	-7.58	i	i	i
CC(C)(C)OC(=O)NCCCCCc1nnc(SCc2ccc(F)cc2)o1	i	.	.	.	.

From PubChem
